Screens from PubChem BioAssay.
Sampled rows, rich in hits. Any-hit rate of the full collection: about 15%.
RORgamma inh: blocks mouse ROR gamma transcriptional activity; P51450; Drosophila S2 Gal4-RORgamma UAS-luciferase reporter, 20 h; Potency, µM (series often up to 53.6 µM), inactives show at the highest dose activity change, negative = inhibition, hits mostly inhibitors; actives 5.4% (n = 310,000); AID 2551; further: nearly all actives have a fitted effect of over 60% in size
Target sequence (P51450 whole entry, looked up, the tested form may be a part): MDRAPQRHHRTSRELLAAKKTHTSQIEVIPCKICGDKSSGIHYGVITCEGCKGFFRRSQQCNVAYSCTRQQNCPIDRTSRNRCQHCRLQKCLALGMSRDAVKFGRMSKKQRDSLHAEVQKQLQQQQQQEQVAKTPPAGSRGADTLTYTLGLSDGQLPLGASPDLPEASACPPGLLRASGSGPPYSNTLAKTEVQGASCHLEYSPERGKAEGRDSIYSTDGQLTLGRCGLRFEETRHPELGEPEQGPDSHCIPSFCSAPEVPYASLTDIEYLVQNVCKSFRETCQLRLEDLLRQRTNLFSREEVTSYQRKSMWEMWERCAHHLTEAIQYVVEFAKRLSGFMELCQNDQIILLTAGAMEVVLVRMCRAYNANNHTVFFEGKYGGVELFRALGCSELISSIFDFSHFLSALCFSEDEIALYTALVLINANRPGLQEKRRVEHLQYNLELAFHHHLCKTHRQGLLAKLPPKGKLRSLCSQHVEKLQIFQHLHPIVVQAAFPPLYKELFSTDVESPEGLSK
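Stably transfected Drosophila Schneider cells are the test system, with ROR gamma fused to Gal4 and luciferase under UAS control; luminescence is read after 20 hr of 700 uM copper sulfate induction at ambient temperature.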
Gal4-VP16 FLuc: Gal4-VP16 reporter inhibition counter-screen; Drosophila S2 Gal4-VP16 UAS-luciferase, luminescence, 20 h; Potency, µM (titrated, usually from 53.6 µM), for inactives: at the highest dose activity, negative = inhibition, actives largely listed as inhibitors; actives 3.5% (n = 310,000);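 further: Gal4-VP16 expression switched on by copper sulfate through the metallothionein promoter; nearly all actives have a fitted effect of over 50% in size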
ELG1 DNA repair: inhibitors of ELG1-dependent DNA repair in HEK293T cells; HEK293T ELG1-luciferase reporter, luminescence, 16 h; DNA damage induced by 5-fluorouridine; Potency, µM (highest dose often 46.1 µM), for the others: at the highest dose activity change, negative = inhibition, hits mostly inhibitors; actives 2.3% (n = 330,000); further: nearly all actives have a fitted effect of over 55% in size
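In this reporter screen, reduction of luminescence relative to DMSO vehicle indicated activity. Compounds and 5-fluorouridine were added together to 2,000 cells per well, incubated for 16 hr at 37 °C, then developed with ONE-Glo.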
TDP1 cell CPT: growth inhibition of DT40 Tdp1-/-;hTDP1 cells with camptothecin (screen for TDP1 inhibitors). chicken DT40 Tdp1-/-;hTDP1 cells + 20 nM CPT, ATP luminescence, 48 h. Potency, µM (top dose mostly 46.2 µM), inactives show at the highest dose activity change, negative = growth inhibition, most hits filed as inhibitors. actives 12% (n = 420,000); further: nearly all actives have a fitted effect of over 55% in size
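Cell growth measured by CellTiter-Glo luminescence after a minimum 48 h, 37 C compound exposure with 20 nM CPT in Tdp1-knockout DT40 cells stably expressing hTDP1, seeded 400/well; qHTS titration format.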
DT40 TDP1 no CPT: qHTS for Inhibitors of human tyrosyl-DNA phosphodiesterase 1 (TDP1): qHTS in cells in absence of CPT; DT40 Tdp1-/- hTDP1 cells, no CPT, ATP luminescence, 48 h; Potency, µM (titrated, usually from 46.2 µM), inactives show at the highest dose activity change, negative = growth inhibition, most hits filed as inhibitors; actives 15% (n = 420,000); further: nearly all actives have a fitted effect of over 55% in size
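Growth kinetics read by CellTiter-Glo luminescence after ≥48 hr at 37 °C. Cells: DT40 Tdp1-/- stably carrying human TDP1, 400 per well, compound exposure in the absence of CPT (DMSO vehicle).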
12-LOX inh: inhibitors of human 12S-lipoxygenase ALOX12 | P18054 | purified 12hLO, xylenol orange hydroperoxide absorbance | Potency, µM (top dose mostly 108 µM), for the others: at the highest dose activity change, negative = inhibition, usual class: inhibitors | actives 1.1% (n = 580,000) | AID 1671190
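Hydroperoxide product was detected by ferrous iron/xylenol orange as the 573 to 405 nm absorbance ratio. Arachidonic acid at 40 uM (final) was turned over for 30 min at room temperature by 150 nM human 12hLO, pH 7.0 Hepes buffer, after 15 min compound preincubation.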
Active calls of the source: *; i = inactive; ? = inconclusive; . = no result shown; [ ] = another dose, or the depositor's remark. The call rests on the fitted dose curve; in most records, active means well fitted curve in the direction sought with a large enough effect; inconclusive means small, poorly fitted or top-dose-only effect, or another doubt; inactive means no such curve, though single readings can be large; an effect the other way counts as inactive or inconclusive. On the % scale 0 is the no-effect control and ±100 the full control effect; potency means the concentration at half of the fitted maximal effect.

SMILES | RORgamma inh | Gal4-VP16 FLuc | ELG1 DNA repair | TDP1 cell CPT | DT40 TDP1 no CPT | 12-LOX inh
O=C(CCc1c[nH]c2ccccc12)N1CCCCCC1 | . | . | . | . | . | 0%
CCn1cc(C(=O)NCCc2ccccc2)c(=O)c2cc(S(=O)(=O)N3CCOCC3)ccc21 | . | . | . | -15% | -11% | -4%
CCOC(=O)c1c(NC(=O)CN2CCN(C(=O)c3ccco3)CC2)sc2c1CCCC2 | ? | ? | 21µM* | -13% | -1% | -3%
CN(C)CCNC(=O)C1(C)Cc2c(-c3cccc(C(F)(F)F)c3)ccnc2O1 (stereo not drawn) | . | . | . | -73% | 6.5µM* | -1%
COC(=O)/C(C#N)=N\O | . | . | . | . | . | 0%
O=C(Nc1ccccc1)N1CCc2nc(C3CC3)nc(-c3ccc(Cl)cc3)c2C1 | . | . | . | . | . | 17%
CCCOc1ccc(C(=O)NNC(=S)NC(=O)CC)cc1 | 2% | -9% | ? | 4.6µM* | 2.6µM* | ?
CCOC(=O)c1c(C)c(C(=O)NCc2ccccc2OC)c(C)n1C | 17% | 4% | -6% | ? | 13µM* | 13%
Cc1cccc(OCCN2C(=O)c3ccccc3C2=O)c1 | 42% | ? | ? | -13% | 9% | -1%
CCCCSCCCNC(=O)c1ccc2c(c1)N(CC)C(=O)c1ccccc1S2=O (stereo not drawn) | ? | -2% | -16% | 18µM* | ? | -21%
Cc1occc(=O)c1OCc1noc(C(=O)NCc2ccccc2Cl)n1 | . | . | . | . | . | 3%
O=C(CN1CCOc2ccccc21)N1CCN(c2cccc(Cl)c2)CC1 | . | . | . | ? | 29µM* | 2%
CSc1nc(NCc2ccccc2)c2c3c(sc2n1)CN(C)CC3 | 1% | 2% | 14% | 23µM* | 23µM* | 0%
O=C(Nc1cccc(Cl)c1)Nc1cc(S(=O)(=O)N2CCOCC2)ccc1N1CCCC1 | 5% | 3% | -19% | 15µM* | 23µM* | ?
COC(=O)[C@@]12C[C@@H](CC(=O)NCC3CCCCC3)C(=O)N(Cc3ccccc3)C1=CCC(C)(C)C2 | . | . | . | ? | ? | -25%
Cc1cc(C)c2[nH]c(C(=O)Nc3ccc4c(c3)OCO4)cc2c1 | 0.4µM* | -25% | -2% | ? | ? | ?
COc1ccc2oc(C(=O)Nc3nc4ccc(S(C)(=O)=O)cc4s3)c(C)c2c1 | . | . | 11% | ? | 16µM* | -21%
CC(C)(C)c1ccc(Oc2nc3ccccn3c(=O)c2/C=C(\C#N)c2nc3ccccc3[nH]2)cc1 | . | . | . | 2% | -3% | -13%
COc1ccccc1CNC(=O)C1CCCN(S(=O)(=O)c2ccc3c(c2)CCCN3C(C)=O)C1 (stereo not drawn) | . | . | . | ? | ? | -21%
Cc1ccc(-c2cc(C(=O)O)c3cc(C)cc(C)c3n2)c(C)c1 | . | . | . | . | . | 0%
CCOC(=O)Cc1csc(N/N=C/c2ccccc2)n1 | 16µM* | -28% | ? | ? | ? | -12%
NC(Cc1ccc(F)cc1)c1csc(NC(=O)NC(c2ccccc2)c2ccccc2)n1 (stereo not drawn) | . | . | . | 15µM* | 13µM* | ?
CCOC(=O)c1nc2ccccc2nc1NCc1ccco1 | . | . | . | . | . | -11%
CC(=O)N1c2ccc(S(=O)(=O)N3CCCC(C(=O)Nc4ccc(F)cc4)C3)cc2CC1C (stereo not drawn) | ? | ? | ? | ? | 23µM* | 13%
CCN1CCN(c2cc(N3CCN(C(=O)c4ccco4)CC3)c3c4c(onc24)-c2ccccc2C3=O)CC1 | -19% | -21% | -11% | 7.3µM* | 9.2µM* | .
SMILES | RORgamma inh | Gal4-VP16 FLuc | ELG1 DNA repair | TDP1 cell CPT | DT40 TDP1 no CPT | 12-LOX inh
CNC(=S)N/N=C(\C)c1ccccc1 | 4µM* | 16µM* | ? | 7.3µM* | 13µM* | i
CNC(=O)C1(N2CCC[C@H]2C(=O)N2CCOCC2)COC1 | . | . | . | . | . | 0%[176 µM]
COC(=O)c1ccccc1NC(=O)c1nc(-c2ccc(C)cc2)n2c1CCCCC2 | . | . | . | . | . | 0%
CO[C@H]1C(=O)N(C(C)C)[C@H]1C1CCN(S(C)(=O)=O)CC1 | . | . | . | . | . | 13%
Cc1nc(-c2ccncc2)[nH]c(=O)c1CC(=O)N(C)C1CCCCC1 | . | . | . | . | . | -27%
COc1ccc(C(=O)c2sc(Nc3cccc(C(F)(F)F)c3)nc2N)cc1OC | . | . | . | . | . | -62%
C/C(=N\Nc1nccnc1Cl)c1c(F)c(F)c(F)c(F)c1F | 8.9µM* | ? | 0% | -1% | 3% | 0%
